Source: PubChem BioAssay (National Center for Advancing Translational Sciences (NCATS))
Casp7 inh: allosteric or competitive inhibitors of human caspase-7; P55210; recombinant caspase-7, Ac-DEVD-AFC fluorescence rate; Potency, µM (highest dose often 57.5 µM), inactives show top-dose activity change, negative = inhibition, actives largely listed as inhibitors; 0.02% of 75,000 active; AID 889; active = well fitted inhibition curve with a large enough effect in the main read-out, with a control signal flat, not every such curve was filed as active; inconclusive = small, poorly fitted or top-dose-only effect, or a change in a side signal; note: % of control where 0% means no effect
Casp1 inh: caspase-1 (human) inhibition, allosteric or competitive | P29466 | Caspase-1 enzyme, Ac-WEHD-AFC fluorogenic rate | Potency, µM (doses to about 57.5 µM), inactives show top-dose activity change, negative = inhibition, most hits filed as inhibitors | 0.03% of 75,000 active | AID 900;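 note: plate controls were vehicle for no effect and no substrate for full effect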
p53ts 32C kill: cytotoxicity in p53ts cells at permissive temperature. Potency, µM (titrated, usually from 46.1 µM), for inactives: at the top dose activity change, negative = cytotoxicity, usual class: cytotoxic. AID 924. H1299-p53A138V at 32C, ATP luminescence viability, 24 h. 0.93% of 130,000 active;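 note: 0% = DMSO and -100% = full killing by reference compound; nearly all actives have a fitted effect of over 55% in size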
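Cells: H1299 p53ts (A138V), 600/well, pre-incubated 16–30 h at 37C. Cpd up to 46 uM, 24 h, 32C. Readout: ATPlite luminescence, 20 min RT. Normalization: DMSO vs tamoxifen 100 uM. AC50 by Hill equation.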
FLuc inh: inhibitors of firefly luciferase. purified firefly luciferase, luminescence, 8 min. 2.2% of 72,000 active. Potency, µM (titrated, usually from 57.1 µM), without a hit: at the highest dose activity change, negative = inhibition, most hits filed as inhibitors; note: % is set by controls: 0 for no effect and ±100 for the full control effect; nearly all actives have a fitted effect of over 40% in size
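Inhibition of light generation by firefly luciferase from ATP and luciferin was profiled with concentration-response curves per sample, ATP held at 10 uM within the enzyme's linear range. Plates were read by luminescence after an 8-minute ambient incubation.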
p53ts 39C kill: kills p53ts cells at the nonpermissive temperature | H1299-p53A138V viability at 39C, ATP luminescence, 24 h | 1.5% of 130,000 active | AID 902 | Potency, µM (series often up to 46.1 µM), for inactives: at the top dose activity change, negative = cell killing, most hits filed as cytotoxic; note: % is set by controls: 0 for no effect and ±100 for the full control effect; nearly all actives have a fitted effect of over 55% in size
IkB signaling: inhibitors of IkB signaling in ABC-DLBCL cells; Potency, µM (series often up to 57.1 µM), without a hit: at the highest dose IkBa stabilization activation; ABC-DLBCL IkBa-CBG/CBR dual luciferase ratio, 4 h; response scale: scaled: untreated 0%, proteasome inhibitor 100%; 0.04% of 110,000 active; active = well fitted curve in the direction sought with a large enough effect in the signal ratio, not every such curve was filed as active; inconclusive = small, poorly fitted or top-dose-only effect, or a change in a side signal; the % refers to the signal ratio;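 note: the direction sought is a rising ratio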
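Luminescence ratio of IκBα-fused green versus native red beetle luciferase in OCI-Ly3 cells, 4 h post-doxycycline with compound; red signal alone, scaled from basal (0%) to zero light (-100%), flagged nonspecific or cytotoxic effects.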
* hit, by the source's call; ? = inconclusive; . = no result given; ! = a repeat was not active; [ ] = dose if it differs, or a comment. Hits are enriched below; roughly 2.5% of the tested compounds scored in any of these assays. Unless noted, calls come from the whole dose curve; as a rule, active = well fitted curve in the direction sought with a large enough effect; inconclusive = small, poorly fitted or top-dose-only effect, or another doubt; inactive = no such curve, though single readings can be large; an effect the other way counts as inactive or inconclusive. Potency is the fitted concentration of half-maximal effect.

SMILES	Casp7 inh	Casp1 inh	p53ts 32C kill	FLuc inh	p53ts 39C kill	IkB signaling
O=c1c(CCc2ccccc2)nc2cnc(N3CCNCC3)nc2n1Cc1ccc(F)cc1	1%	-2%	2%	1%[11.4 µM]	13µM*	-3%[11.4 µM]
CC(C)(C)c1ccc(C(=O)Nc2ccc(C(=O)OCc3cc(=O)n4ccsc4n3)cc2)cc1	.	.	16µM*	.	16µM*	?
CCOc1ccc(S(=O)(=O)Nc2ccc(S(=O)(=O)N3CCOCC3)cc2)cc1	-1%	-1%	1%	1%	10%	1%
CCOc1ccc(NC(=O)c2ncn(-c3ccccc3)n2)cc1	.	.	-12%	.	-23%	?
CCC1=Nc2cc(C(=O)NCc3ccccc3OC)ccc2Sc2ccc(Cl)cc21	.	.	-2%	.	-26%	?
COc1ccc(-c2cc(C(F)(F)F)nc(S(=O)(=O)CCCC(=O)Nc3cccc(O)c3)n2)cc1OC	.	.	?	.	3.2µM*	?
OCCCc1nc2n(n1)C(c1ccccc1)C=C(c1ccc(F)cc1)N2 (configuration not stated)	.	.	11%	.	17%	.
Cc1ccc(C2c3c(-c4ccccc4O)n[nH]c3C(=O)N2CCCO)cc1 (configuration not stated)	.	.	19%	.	1%	?
Cc1ccc(NCc2nnc3n2CCCCC3)cc1Cl	.	.	22%	.	-5%	-1%
O=C(CSc1nc(=O)[nH]c2c1CCC2)NCc1ccccc1Cl	.	.	0%	.	-4%	2%
Cc1ccc(-c2nc3nc4ccccc4nc3n2Cc2ccco2)cc1	1%	0%	13µM*	10µM*	13µM*	?
N#CC(=NCCO)C1=C(O)c2ccccc2C1=O	-2%[11.5 µM]	3%[11.5 µM]	?	0%[11.4 µM]	-16%[9.22 µM]	-1%[11.4 µM]
O=C(O)c1ccc(COc2ccccc2Cl)cc1	1%	-1%	-16%	-3%	-6%	17%
COc1ccc(CC(=O)Nc2cccc(-c3nnc(-c4cccc(C)c4)o3)c2)cc1OC	-2%	-3%	13µM*	?	?	?
COc1ccc(/C=C/C(=O)Nc2cccc(F)c2)cc1	.	.	10µM*	.	7.9µM*	?
CCN(CC)c1ccc2c(c1)oc(=O)c1c(Cl)cc(=O)oc12	?	.	13µM*	-2%	13µM*	?
CS(=O)(=O)N1CCN(C(=O)c2ccc(-c3ccccc3)cc2)CC1	1%	0%	-6%	2%	-3%	0%
CC1CCCCN1C(=O)CSc1c2c(nc3cc(Cl)ccc13)CCCC2 (configuration not stated)	.	.	-13%	.	13µM*	?
Brc1ccc(-c2nc(-c3ccccc3)no2)o1	1%	0%	-6%	13µM*	-8%	9%
CCN(CC)c1ccc(-c2nc3cnccc3n2C)cc1	-2%	-2%	?	10µM*	?	0%
CN(C)c1ccc(CNC(=O)C(Cc2ccccc2)NS(=O)(=O)c2ccc3c(c2)oc(=O)n3C)cc1 (configuration not stated)	.	.	6%	.	-4%	?
COc1cc(NC(=O)CSc2ncccc2C(=O)OC(C)C)cc(OC)c1	.	.	-3%	.	?	?
CSCC[C@H](NC(=O)OC(C)(C)C)c1nnc(SCC(N)=O)o1	-1%	-2%	-13%	1%	4%	1%
Cc1cccc(N(C)S(=O)(=O)c2nnc(NC(=O)c3cccs3)s2)c1	.	.	5%	.	-1%	?
COc1ccc2c(c1OC)C(=O)N(c1cccc(C(F)(F)F)c1)C2	-2%	-3%	?	13µM*	?	0%
SMILES	Casp7 inh	Casp1 inh	p53ts 32C kill	FLuc inh	p53ts 39C kill	IkB signaling
O=S(=O)(c1ccc(Cl)cc1)c1nnn2c1nc(NCc1cccs1)c1sccc12	.	.	-15%	.	-24%	-3%
CC(C)(C)c1ccc(Cn2nnc3c(=O)[nH]c(C4CCN(C(=O)Cc5cccs5)CC4)nc32)cc1	-5%	-3%	?	5%	16µM*	?
CCc1ccc(C(=O)c2cn(CC(=O)Nc3ccc4c(c3)OCO4)c3ccc(Cl)cc3c2=O)cc1	.	.	-28%	.	13µM*	1%
CCOC(=O)c1cc(-c2ccc(C)cc2)n(CC(=O)Nc2ccc(OC)c(Cl)c2)c1C	.	.	?	.	7.9µM*	-1%
COc1ccccc1N1CCN(C(=O)CN(c2cc(C)cc(C)c2)S(C)(=O)=O)CC1	1%	-1%	3%	3%	3%	0%
COc1ccc(C/C(O)=C(\C#N)c2nc3ccccc3s2)cc1	-1%	-1%	?	3%	13µM*	?
CCOc1ccc(NC(=O)Cn2nnc(C(=O)Nc3ccc(OCC)cc3)c2N)cc1	.	.	?	.	-26%	3%
CCCCN(CCCC)c1ncnc2c1cnn2-c1cccc(C)c1	.	.	8%	.	-4%	-2%
O=C(Cn1ncc2c3ccccc3n(Cc3ccccc3F)c2c1=O)NC1CCCCCC1	.	.	-11%	.	7.9µM*	1%
COc1ccc2nc(-c3ccccc3)[nH]c2c1	0%	2%	10µM*	6.3µM*	13µM*	?
CCOC(=O)c1sc(NC(=O)COC(=O)CNC(=O)C2CCCCC2)c(C(=O)OCC)c1C	.	.	?	.	3.2µM*	.
O=C(COc1ccccc1)Nc1ccc(-c2nnc(-c3ccco3)o2)cc1	.	.	.	0%[25.5 µM]	.	.
COc1ccc2c(c1OC)C(=O)N(c1ccccn1)C2	1%	0%	?	?	?	4%
COc1ccc(C(C)=O)c(Oc2nc(CN3CCOCC3)nc3scc(-c4cccs4)c23)c1	?	.	13%	0%	8%	0%
COc1ccc(CCN2CCC(Nc3nc4ccccc4n3Cc3ccc(F)cc3)CC2)cc1	-1%	-2%	-15%	2%[25.5 µM]	13µM*!	5%[25.6 µM]
CCc1c(C)nc2cc(-c3ccc(OC)cc3)[nH]n2c1=O	3%	-1%	?	20µM*	?	-1%
Nc1nsnc1C(=O)NCCO	-3%	0%	3%	5%	7%	1%
CS(=O)(=O)c1ccc2nc(NC(=O)c3cccs3)sc2c1	0%	-2%	2.5µM*	1µM*	2.5µM*	?
CCc1nnc(NC(=O)c2cccc(OC)c2)s1	1%	-3%	13µM*	-21%	?	5%
COc1ccc2c(c1OC)C(=O)N(c1cccc(C)c1)C2	-5%	0%	7.9µM*	7.9µM*	5µM*	3%
CCCC(=O)Nc1cccc(-c2nc3cc(C)c(C)cc3o2)c1C	.	.	2µM*	.	2.5µM*	?
CC(=O)[C@@H]1[C@@H]2C(=O)N(c3ccc(F)c(Cl)c3)C(=O)[C@@H]2C2c3ccccc3C=CN21 (some centres not stated)	?	32µM*	0%	-6%	-1%	?
Cc1ccc(N=Nc2c(O)c(S(=O)(=O)O)cc3cc(S(=O)(=O)O)ccc23)c(C)c1	-2%[11.5 µM]	0%[11.5 µM]	-2%[9.22 µM]	-18%[11.4 µM]	7%[9.22 µM]	-4%[11.4 µM]
CCCOc1ccc(C2C(C(=O)OC)=CN(CCOC)C=C2C(=O)OC)cc1	?	.	6%	-1%	1%	-1%
COC(=O)Cn1c(SCCOc2ccccc2OC)nc2ccccc21	.	.	8%	.	-6%	-1%
Cc1nnc(SCc2cnc(-c3ccc(C(C)C)cc3)s2)n1C	0%	-1%	1.6µM*	0.5µM*	2µM*	-1%
